Results reported in PubChem BioAssay.
Active and inactive are the calls of the source. Unless noted, how the calls were made is not given here.

Tests used:
[1] = test system: Wnt5a (protein binding on small-molecule microarray); test: Wnt5a binders on small-molecule microarray, primary screen, biophysical, 635/667 nm fluorescence (AID 1142); conditions: 635 nm fluorescence, higher = more signal;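 further: fluorescence read at 667 nm with signal to noise per printed feature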
[2] = cell viability in Huh7 cells, primary screen, cytotoxicity control for HCV replication inhibitor project, CellTiter-Glo luminescence, basal, 48 h (AID 1143); conditions: Huh7 HCV replicon, higher = more signal, called active from +8 up or from −8 down;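 further: Huh7 hepatoma cells carrying a hepatitis C replication reporter with no stimulus; test concentration not given here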
[3] = P. aeruginosa biofilm formation inhibitors, primary screen, PAO1 strain, BacTiter-Glo luminescence, LB-PBS (AID 1144); conditions: 12 h, higher = more signal
[4] = CREB reporter modulators without forskolin, primary screen, cell-based, PC12, CRE-LacZ reporter, unstimulated (AID 1145); conditions: no forskolin, luminescence, 4.5 h, higher = more signal, called active from +8 up or from −8 down
[5] = CREB reporter modulators under forskolin, primary screen, cell-based, PC12, CRE-LacZ reporter, forskolin-stimulated (AID 1146); conditions: luminescence, 4.5 h, higher = more signal, called active from +8 up or from −8 down;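 further: PC12 cells with 6xCRE LacZ reporter stimulated by forskolin 10 µM; beta-galactosidase reporter signal reflecting CREB driven transcription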
[6] = molecular target: Streptavidin (Streptomyces avidinii) (UniProt P22629); test: streptavidin binders on small-molecule microarray, primary screen, artefact control for SMM compound annotation, biophysical, 635/667 nm fluorescence (AID 1147); conditions: streptavidin binding, higher = more signal;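 further: signal reflects streptavidin binding to arrayed compounds as a control protein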
[7] = small-molecule binders of probe aInhba, primary screen, biochemical, small-molecule microarray, 635/667 nm fluorescence (AID 1148); conditions: higher = more signal;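 further: score merges 667nm spot fluorescence with signal-to-noise for antibody binding to printed compounds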
Torsin-1A (Homo sapiens) [8] = molecular target: Torsin-1A (Homo sapiens) (UniProt O14656); test: torsin A binders from cell lysate, primary screen, small-molecule microarray, wild-type, 635/667 nm (AID 1149); conditions: COS7 hTOR1A-WT lysate, 635 nm fluorescence, higher = more signal
Torsin-1A (Homo sapiens) [9] = molecular target: Torsin-1A (Homo sapiens) (UniProt O14656); test: small-molecule binders of mutant TOR1A in lysate, primary screen, cell lysate, small-molecule microarray, COS7 lysate, 635/667 nm fluorescence (AID 1150); conditions: COS7 hTOR1A mutant lysate, 635 nm fluorescence, higher = more signal;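 further: score pools 667 nm emission and signal to noise measuring lysate protein binding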
[10] = test system: Sonic hedgehog protein (Shh); test: small-molecule binders of Shh protein, primary screen, biochemical, small-molecule microarray, 635/667 nm fluorescence (AID 1151); conditions: small-molecule microarray binding, 635 nm fluorescence; higher = more signal;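 further: Shh protein binding to compounds spotted on small-molecule microarray slides; score combines spot fluorescence intensity with signal-to-noise across triplicate slides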

Sequence of Streptavidin (Streptomyces avidinii) (P22629 whole entry, looked up): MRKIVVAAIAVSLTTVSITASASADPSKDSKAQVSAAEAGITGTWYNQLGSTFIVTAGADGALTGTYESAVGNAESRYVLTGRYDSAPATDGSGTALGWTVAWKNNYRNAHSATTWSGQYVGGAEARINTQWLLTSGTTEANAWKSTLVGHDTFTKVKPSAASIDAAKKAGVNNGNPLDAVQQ
Sequence of Torsin-1A (Homo sapiens) (O14656 whole entry, looked up): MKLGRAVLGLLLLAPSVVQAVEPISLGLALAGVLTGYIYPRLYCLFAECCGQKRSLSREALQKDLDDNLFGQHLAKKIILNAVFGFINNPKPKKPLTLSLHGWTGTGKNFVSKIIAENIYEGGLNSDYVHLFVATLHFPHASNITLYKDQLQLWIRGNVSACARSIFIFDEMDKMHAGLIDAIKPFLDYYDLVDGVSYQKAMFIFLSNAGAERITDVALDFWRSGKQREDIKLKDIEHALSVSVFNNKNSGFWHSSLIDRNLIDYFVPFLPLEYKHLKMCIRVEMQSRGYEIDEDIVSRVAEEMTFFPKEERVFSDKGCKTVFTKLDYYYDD

With `CCOc1ccc(N2C(=O)/C(=C/C=C/c3ccccc3OC)S(=O)(=O)C2c2cccc([N+](=O)[O-])c2)cc1` (stereo not given) the composite z-score [1] was -0.0676, the z-score [2] was -4.29 (inactive) and the z-score [3] was -1.57 (inactive). For the same compound, the z-score [4] was 0.0026 (inactive), the z-score [5] was -1.2 (inactive) and the composite z-score [6] was 0.27. The composite z-score [7] was -0.0596, the composite z-score (Torsin-1A (Homo sapiens) [8]) was 1.94 and the composite z-score (Torsin-1A (Homo sapiens) [9]) was 0.184. It also gave a composite z-score [10] of 0.37.
With `CCN1C(=O)[C@H]2[C@H]3[C@H](O)C=CC(=O)[C@@H]3CC[C@H]2C1=O` the composite z-score [1] was 0.213, the z-score [2] was 0.148 (inactive) and the z-score [3] was 0.465 (inactive). The z-score [4] was 0.342 (inactive), the z-score [5] was 0.069 (inactive) and the composite z-score [6] was 0.232. It also gave a composite z-score [7] of -0.0759, a composite z-score (Torsin-1A (Homo sapiens) [8]) of 0.0994 and a composite z-score (Torsin-1A (Homo sapiens) [9]) of 0.546. For the same compound, the composite z-score [10] was 0.62.
For `COc1ccc(OC[C@H]2Cc3c(-c4ccccc4)nc4c(c3CO2)CN(CCOc2ccccc2)CC4)cc1`, the composite z-score [1] was 0.133, the z-score [2] was -3.41 (inactive) and the z-score [3] was -1.27 (inactive). The z-score [4] was 5.99 (inactive), the z-score [5] was -1.02 (inactive) and the composite z-score [6] was 0.633. For the same compound, the composite z-score [7] was 0.109, the composite z-score (Torsin-1A (Homo sapiens) [8]) was 0.086 and the composite z-score (Torsin-1A (Homo sapiens) [9]) was 0.534. The composite z-score [10] was 1.37.
In the case of `CC(CCC(=O)OC[C@H]1O[C@H](C#Cc2ccccc2)C=C[C@@H]1Oc1ccc(C)cc1)=NOC[C@@H](O)COCc1ccco1`, the composite z-score [1] is reported as -1.52, the z-score [2] is reported as -0.204 (inactive) and the z-score [3] is reported as -0.128 (inactive). The z-score [4] was 3.74 (inactive), the z-score [5] was 1.9 (inactive) and the composite z-score [6] was -1.78. The composite z-score [7] was -0.446, the composite z-score (Torsin-1A (Homo sapiens) [8]) was -6.37 and the composite z-score (Torsin-1A (Homo sapiens) [9]) was -5.2. For the same compound, the composite z-score [10] was -2.43.
For `CC(C)[C@@H](OCc1ccccc1)[C@H](C)C=NOC[C@@H](C)[C@H](OCc1ccccc1)C(C)C`, the composite z-score [1] was 0.187, the z-score [2] was 0.459 (inactive) and the z-score [3] was 0.627 (inactive). The z-score [4] was 0.471 (inactive), the z-score [5] was -0.144 (inactive) and the composite z-score [6] was 0.118. It also gave a composite z-score [7] of -0.128, a composite z-score (Torsin-1A (Homo sapiens) [8]) of 0.256 and a composite z-score (Torsin-1A (Homo sapiens) [9]) of 0.204. The composite z-score [10] was 0.256.
With `C=CC[C@@H]1C=C[C@H](ON=C2c3cc(OC)ccc3O[C@H](c3cccc(OC)c3)[C@H]2O)[C@@H](CO)O1` the composite z-score [1] was -0.0596, the z-score [2] was -0.375 (inactive) and the z-score [3] was 0.0436 (inactive). For the same compound, the z-score [4] was 5.59 (inactive), the z-score [5] was 0.442 (inactive) and the composite z-score [6] was 0.0285. For the same compound, the composite z-score [7] was -0.182, the composite z-score (Torsin-1A (Homo sapiens) [8]) was -0.0807 and the composite z-score (Torsin-1A (Homo sapiens) [9]) was -0.129. The composite z-score [10] was 0.723.
With `COC(=O)CC=C[C@H](C)[C@@H](OCc1ccccc1Br)C(C)C` the composite z-score [1] was -0.106, the z-score [2] was 0.298 (inactive) and the z-score [3] was -0.643 (inactive). For the same compound, the z-score [4] was 0.194 (inactive), the z-score [5] was 0.615 (inactive) and the composite z-score [6] was 0.228. The composite z-score [7] was -0.128, the composite z-score (Torsin-1A (Homo sapiens) [8]) was 0.066 and the composite z-score (Torsin-1A (Homo sapiens) [9]) was 0.674. The composite z-score [10] was 0.438.
With `O=C1[C@H]2[C@H]3[C@H](O)[C@H](O)CC(=NO[C@@H]4O[C@H](CO)[C@@H](O)[C@H](O)[C@H]4O)[C@H]3CC[C@H]2C(=O)N1Cc1ccc2c(c1)OCO2` the composite z-score [1] was -0.228, the z-score [2] was -0.402 (inactive) and the z-score [3] was 1.58 (inactive). The z-score [4] was 0.525 (inactive), the z-score [5] was -0.576 (inactive) and the composite z-score [6] was 0.595. For the same compound, the composite z-score [7] was -0.0719, the composite z-score (Torsin-1A (Homo sapiens) [8]) was 0.838 and the composite z-score (Torsin-1A (Homo sapiens) [9]) was 0.181. It also gave a composite z-score [10] of -0.928.
With `CN(C)C(=O)[C@@]1(Cc2ccccc2)N=C(c2ccc(OCCCO)cc2)O[C@H]1c1ccccc1CN=[N+]=[N-]` the composite z-score [1] was 1.45, the z-score [2] was -2.26 (inactive) and the z-score [3] was 0.456 (inactive). For the same compound, the z-score [4] was 0.974 (inactive), the z-score [5] was -0.55 (inactive) and the composite z-score [6] was 1.5. For the same compound, the composite z-score [7] was 0.696, the composite z-score (Torsin-1A (Homo sapiens) [8]) was 0.526 and the composite z-score (Torsin-1A (Homo sapiens) [9]) was 1.79. It also gave a composite z-score [10] of -0.122.
With `COC(=O)C1=C(C)N(Cc2ccccc2)[C@]23O[C@](C(=O)OC)(C(=O)N2[C@@H]1c1ccccc1)[C@H]1CCOC(=O)[C@H]13` the composite z-score [1] was 0.313, the z-score [2] was -0.147 (inactive) and the z-score [3] was -1.02 (inactive). For the same compound, the z-score [4] was 0.286 (inactive), the z-score [5] was -0.213 (inactive) and the composite z-score [6] was 0.0391. The composite z-score [7] was -0.0118, the composite z-score (Torsin-1A (Homo sapiens) [8]) was 0.252 and the composite z-score (Torsin-1A (Homo sapiens) [9]) was 0.22. The composite z-score [10] was 1.05.
For `CN1C(=O)C2C=CC(C(O)C(c3ccccc3)c3ccccc3)N(NC(=O)OC(C)(C)C)C2C1=O` (stereo not given), the composite z-score [1] was 0.843, the z-score [2] was -0.0027 (inactive) and the z-score [3] was 0.417 (inactive). For the same compound, the z-score [4] was -0.136 (inactive), the z-score [5] was 0.0964 (inactive) and the composite z-score [6] was 1.68. The composite z-score [7] was 0.72, the composite z-score (Torsin-1A (Homo sapiens) [8]) was -0.05 and the composite z-score (Torsin-1A (Homo sapiens) [9]) was 0.848. It also gave a composite z-score [10] of -0.587.
With `CC(C)c1ccc(NN2C(C(O)c3ccc4c(c3)OCO4)C=CC3C(=O)N(c4ccccc4)C(=O)C32)cc1` (stereo not given) the composite z-score [1] was 0.268, the z-score [2] was -0.0997 (inactive) and the z-score [3] was -0.505 (inactive). For the same compound, the z-score [4] was 0.629 (inactive), the z-score [5] was -0.0824 (inactive) and the composite z-score [6] was 2.14. It also gave a composite z-score [7] of 0.125, a composite z-score (Torsin-1A (Homo sapiens) [8]) of -0.0945 and a composite z-score (Torsin-1A (Homo sapiens) [9]) of 1.04. For the same compound, the composite z-score [10] was 0.397.
With `COc1cccc([C@H]2Oc3ccc(OC)cc3C(=NOC(C)CN3CCCc4nc(C)c(C)cc43)[C@@H]2O)c1` (stereo not given in full) the composite z-score [1] was 0.35, the z-score [2] was -0.252 (inactive) and the z-score [3] was 1.28 (inactive). For the same compound, the z-score [4] was 2.71 (inactive), the z-score [5] was -0.0145 (inactive) and the composite z-score [6] was -0.504. It also gave a composite z-score [7] of 0.0442, a composite z-score (Torsin-1A (Homo sapiens) [8]) of 0.433 and a composite z-score (Torsin-1A (Homo sapiens) [9]) of 0.27. It also gave a composite z-score [10] of 0.478.
For `COc1ccc(-c2ccc3c(n2)CCCN3CC(O)CN2CCCc3nc(C)c(C)cc32)cc1` (stereo not given), the composite z-score [1] was 0.268, the z-score [2] was -0.154 (inactive) and the z-score [3] was -0.0522 (inactive). The z-score [4] was -0.0779 (inactive), the z-score [5] was 0.536 (inactive) and the composite z-score [6] was 1.52. It also gave a composite z-score [7] of 0.276, a composite z-score (Torsin-1A (Homo sapiens) [8]) of 0.785 and a composite z-score (Torsin-1A (Homo sapiens) [9]) of 1.15. It also gave a composite z-score [10] of 1.19.
